This note sets out measurements from PubChem BioAssay (EPA / NIEHS).

SMILES strings stand for the structures. Where “and” joins values, the source holds several entries; their conditions need not be identical. Equal values may be shown once. Results filed as inconclusive are left out. Calls of active or inactive are those of the source. How the source made its calls, unless noted: active means hit-call score of the fitted dose curve at least 0.9, where 1 is the maximum; inactive means score below 0.9.

Assay [1] concerns the target Nuclear respiratory factor 1 (Homo sapiens) (UniProt Q16656). The assay can be described thus: ATG_NRF1_CIS: Attagene CIS-FACTORIAL HepG2 Assay for human Nuclear Respiratory Factor 1 (NRF1) Orphan Gene (AID 2282987). Particulars: HepG2 NRF1 cis-element reporter, Attagene multiplex; actives raise or lower the signal. Put shortly: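 Reporter mRNA induction or loss in HepG2 cells after 24 h dosing; cis-regulated reporter constructs report endogenous transcription-factor activity. Quantified by RT-PCR/capillary electrophoresis fluorescence, DMSO-referenced.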

A short description of assay [2]: ATG_NFI_CIS: Attagene CIS-FACTORIAL HepG2 Assay for human Nuclear Factor I (NFI) (AID 2282989). The note with it: HepG2 cis-regulatory reporter, NFI response element transcription; actives raise or lower the signal. Put shortly:
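Transfected HepG2 liver cells, exposed 24 h, supplied total RNA for oligo(dT) reverse transcription and reporter-specific PCR. Labelled, HpaI-cut fragments were sized by capillary electrophoresis; DMSO set the baseline for bidirectional fitting.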

Assay [3] addresses Myc proto-oncogene protein (Homo sapiens) (UniProt P01106). Briefly: ATG_Myc_CIS: Attagene CIS-FACTORIAL HepG2 Assay for human Myelocytomatosis (Myc) Proto-Oncogene Transcription Factor (AID 2282990). The note with it: HepG2, Attagene cis-reporter transcription factor activity; actives raise or lower the signal. Put shortly:
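Transiently transfected HepG2 cells bearing cis-promoter reporter units for endogenous transcription factors; 24 h exposure. Reporter mRNA measured by RT-PCR, 6-FAM primer extension, HpaI cut and capillary electrophoresis; bidirectional fit relative to DMSO.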

A short description of assay [4]: ATG_NF_kB_CIS: Attagene CIS-FACTORIAL HepG2 Assay for human Nuclear Factor Kappa B (NF-kB) (AID 2282991). The note with it: HepG2 Attagene cis-factorial NF-kB reporter mRNA; actives raise or lower the signal. An outline of the steps: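 DMSO served as negative control and baseline for bidirectional curve fitting. Transiently transfected HepG2 cells were dosed for 24 h, then reporter transcripts were measured by RT-PCR with capillary electrophoresis detection.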

Assay [5] is described as follows: ATG_NRF2_ARE_CIS: Attagene CIS-FACTORIAL HepG2 Assay for human Nuclear Factor Erythroid 2 Related Factor 2 (NFR2) response to Antioxidant Response Elements (ARE) (AID 2282992).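 On AC50: reporter mRNA level measured by RT-PCR and capillary electrophoresis fluorescence.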 Particulars: HepG2 Attagene ARE/NRF2 reporter, transcription factor activity; actives raise or lower the signal. Put shortly:
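Endogenous transcription factor activity in human liver HepG2 cells is tracked via a cis-element-driven reporter within a multiplexed set. mRNA induction is read by RT-PCR and capillary electrophoresis after 24 h, with DMSO as baseline.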

A short description of assay [6]: ATG_Oct_MLP_CIS: Attagene CIS-FACTORIAL HepG2 Assay for human Octamer-Binding Transcription Factor (Oct) (AID 2282993). Particulars: HepG2 Attagene cis-factorial Oct reporter, mRNA; actives raise or lower the signal. Put shortly:
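Using HepG2 cells bearing transfected cis-reporter constructs, mRNA induction was read after 24 h by fluorescent RT-PCR and capillary electrophoresis, with DMSO defining baseline for gain- or loss-of-signal fits.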

In assay [7] the target is Cellular tumor antigen p53 (Homo sapiens) (UniProt P04637). The assay can be described thus: ATG_p53_CIS: Attagene CIS-FACTORIAL HepG2 Assay for human p53 Transcription Factor (AID 2282994). Particulars: HepG2 p53 cis-element reporter, Attagene mRNA; actives raise or lower the signal. An outline of the steps: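 Steps: transfect HepG2 with multiplexed cis reporter constructs; dose chemicals 24 h; extract RNA, reverse-transcribe, PCR-amplify reporter sequences; FAM-label, HpaI-digest, resolve fragments by CE. Activity fitted both directions relative to DMSO.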
Sequence of Cellular tumor antigen p53 (Homo sapiens) (P04637 whole entry, looked up, the tested form may be a part): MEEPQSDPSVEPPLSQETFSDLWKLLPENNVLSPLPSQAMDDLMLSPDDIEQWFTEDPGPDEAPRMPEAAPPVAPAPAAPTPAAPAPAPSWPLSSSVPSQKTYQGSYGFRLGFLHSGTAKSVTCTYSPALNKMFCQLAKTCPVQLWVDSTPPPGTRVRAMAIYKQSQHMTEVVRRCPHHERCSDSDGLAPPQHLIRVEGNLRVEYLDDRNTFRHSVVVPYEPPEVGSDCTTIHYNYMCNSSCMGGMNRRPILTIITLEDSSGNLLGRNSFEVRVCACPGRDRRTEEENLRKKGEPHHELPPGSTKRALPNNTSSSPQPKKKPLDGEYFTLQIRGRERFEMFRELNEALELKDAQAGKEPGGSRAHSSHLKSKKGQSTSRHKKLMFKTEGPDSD

Assay [8] in a line: BSK_3C_TissueFactor: BioMAP Diversity Plus: 3C Assay for Tissue Factor Biomarker Activity (AID 2282997). The note with it: BioMAP 3C HUVEC, tissue factor biomarker readout; actives raise or lower the signal. Put shortly:
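Tissue factor on primary human umbilical vein endothelium was read by ELISA 24 h after dosing, gain or loss relative to DMSO. Cytotoxicity ran alongside via SRB (0.1%, TCA-fixed, 560 nm).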

Assay [9] is described as follows: BSK_3C_uPAR: BioMAP Diversity Plus: 3C Assay for Urokinase-type plasminogen activator receptor (uPAR) Biomarker Activity (AID 2282998). The note with it: BioMAP 3C HUVEC, uPAR biomarker ELISA; actives raise or lower the signal. Put shortly:
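In this endothelial cell-based assay, human umbilical vein primary cells were treated with chemicals and harvested at 24 h. uPAR was quantified using ELISA, with gains or losses fitted relative to DMSO controls.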
A general note: An ELISA detects its analyte on a solid surface through an enzyme-linked reagent.

Assay [10] can be described thus: BSK_3C_VCAM1: BioMAP Diversity Plus: 3C Assay for Vascular cell adhesion molecule 1 (VCAM1) Biomarker Activity (AID 2282999). The note with it: BioMAP 3C HUVEC, VCAM1 ELISA, cytokine-stimulated; actives raise or lower the signal. Put shortly:
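HUVEC primary cells, 24 h compound exposure; VCAM-1 by ELISA; gain/loss of signal fitted bidirectionally vs DMSO baseline.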

A short description of assay [11]: BSK_4H_Eotaxin3: BioMAP Diversity Plus: 4H Assay for Eotaxin 3 Biomarker Activity (AID 2283000).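 On outcome: CCL26 protein level quantified by ELISA in parallel with SRB cytotoxicity check.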 Particulars: primary human endothelial cells (HUVEC); actives raise or lower the signal. Put shortly:
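Human umbilical vein endothelial cells (BSK_4H system) dosed with test chemical; Eotaxin-3 (CCL26) measured by ELISA 24 h after dosing. Bidirectional curve fitting relative to DMSO negative control as baseline.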

In assay [12] the target is human Peroxisome Proliferator-activated Receptor alpha (PPARa), PPARA (gene 5465) (UniProt Q07869). The assay can be described thus: ATG_PPARa_TRANS: Attagene TRANS-FACTORIAL HepG2 Assay for human Peroxisome Proliferator-activated Receptor alpha (PPARa) (AID 2283001; active means hit-call score of the fitted dose curve at least 0.9, where 1 is the maximum;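 on AC50: potency for gain of reporter signal over DMSO so agonist or activator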). Put shortly: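 Transient HepG2 transfection, GAL4-UAS reporters, NR-Gal4 chimeras; 24 h compound exposure. Readout: reporter transcripts by RT-PCR, 6-FAM primer extension, HpaI digest, capillary electrophoresis. Positive direction vs DMSO baseline.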
Sequence of human Peroxisome Proliferator-activated Receptor alpha (PPARa), PPARA (gene 5465) (Q07869 whole entry, looked up, the tested form may be a part): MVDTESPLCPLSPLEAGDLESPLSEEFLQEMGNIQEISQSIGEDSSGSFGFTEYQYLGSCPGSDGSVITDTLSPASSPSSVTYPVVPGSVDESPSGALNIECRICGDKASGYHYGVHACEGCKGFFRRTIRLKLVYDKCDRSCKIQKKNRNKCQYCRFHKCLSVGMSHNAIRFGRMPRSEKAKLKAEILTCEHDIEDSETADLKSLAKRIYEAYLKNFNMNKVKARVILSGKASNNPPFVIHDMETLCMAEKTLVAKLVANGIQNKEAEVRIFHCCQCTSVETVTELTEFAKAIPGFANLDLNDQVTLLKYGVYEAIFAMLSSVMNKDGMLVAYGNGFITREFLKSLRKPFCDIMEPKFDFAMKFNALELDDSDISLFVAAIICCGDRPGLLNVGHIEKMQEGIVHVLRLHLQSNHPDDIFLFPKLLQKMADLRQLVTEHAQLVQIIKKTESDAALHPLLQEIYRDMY

The target of assay [13] is human Peroxisome Proliferator-activated Receptor delta (PPARd), PPARD (gene 5467) (UniProt Q03181). Briefly: ATG_PPARd_TRANS: Attagene TRANS-FACTORIAL HepG2 Assay for human Peroxisome Proliferator-activated Receptor delta (PPARd) (AID 2283002; active means hit-call score of the fitted dose curve at least 0.9, where 1 is the maximum). An outline of the steps: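 HepG2 cells transiently transfected with GAL4-UAS multiplexed reporter units driven by exogenous chimeric NR-GAL4 proteins; 24 h compound exposure. Reporter mRNA measured by RT-PCR, 6-FAM primer extension, HpaI digestion and capillary electrophoresis; gain of signal fitted relative to DMSO.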
Sequence of human Peroxisome Proliferator-activated Receptor delta (PPARd), PPARD (gene 5467) (Q03181 whole entry, looked up, the tested form may be a part): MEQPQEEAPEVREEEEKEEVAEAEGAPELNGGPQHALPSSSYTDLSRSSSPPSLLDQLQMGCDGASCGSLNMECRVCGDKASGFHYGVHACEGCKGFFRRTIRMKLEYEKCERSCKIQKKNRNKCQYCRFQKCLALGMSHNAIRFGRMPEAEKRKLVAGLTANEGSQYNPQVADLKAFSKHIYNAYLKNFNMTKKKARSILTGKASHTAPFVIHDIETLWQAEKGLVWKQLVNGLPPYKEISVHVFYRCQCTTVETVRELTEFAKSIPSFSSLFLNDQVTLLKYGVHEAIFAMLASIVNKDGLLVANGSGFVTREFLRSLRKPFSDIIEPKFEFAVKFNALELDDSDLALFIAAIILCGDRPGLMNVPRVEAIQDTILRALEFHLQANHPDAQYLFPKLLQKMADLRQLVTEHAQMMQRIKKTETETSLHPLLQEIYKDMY

Read-out in assay [14]: Intercellular Adhesion Molecule 1 (ICAM1), ICAM1 (gene 3383)
The assay can be described thus: BSK_3C_ICAM1: BioMAP Diversity Plus: 3C Assay for Intercellular Adhesion Molecule 1 (ICAM1) Biomarker Activity (AID 2283003). The note with it: primary human endothelial cells (HUVEC); actives raise or lower the signal. Put shortly: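 ELISA read-out of ICAM-1; HUVEC (primary human), 3C system, 24 h post-dosing; bidirectional fit vs DMSO baseline.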

Assay [15] is described as follows: BSK_3C_Proliferation: Cell Proliferation Assessment in the BioMAP Diversity Plus: 3C Assay (AID 2283006).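 On AC50: potency may reflect either rise or fall in cell number versus DMSO.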 Particulars: primary human endothelial cells (HUVEC). Put shortly: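 HUVEC, sub-confluent; 48 h chemical exposure; 10% TCA fix, 0.1% SRB stain, A560 total protein. Gain or loss of signal fitted both directions vs DMSO control.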
Assay [16] deals with Peroxisome proliferator-activated receptor gamma (Homo sapiens) (UniProt P37231). The assay can be described thus: ATG_PPARg_TRANS: Attagene TRANS-FACTORIAL HepG2 Assay for human Peroxisome Proliferator-activated Receptor-gamma (PPARg) (AID 2283007; active means hit-call score of the fitted dose curve at least 0.9, where 1 is the maximum). An outline of the steps:
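Chimeric NR-Gal4 transactivation is measured in transiently transfected HepG2 cells by reporter mRNA induction at 24 h. Detection uses RT-PCR with fluorescent labelling and capillary electrophoresis; DMSO defines baseline.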

Assay [17] addresses Nuclear receptor subfamily 1 group I member 2 (Homo sapiens) (UniProt O75469). The assay can be described thus: ATG_PXR_TRANS: Attagene TRANS-FACTORIAL HepG2 Assay for human Pregnane X Receptor (PXR) (AID 2283008; active means hit-call score of the fitted dose curve at least 0.9, where 1 is the maximum). Put shortly: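 HepG2 transfected (FuGene 6) with GAL4-UAS reporter units + PXR-Gal4 chimera; dosed 24 h. Total RNA → oligo(dT) RT → PCR → 6-FAM primer extension → HpaI cut → CE. Gain-of-signal vs DMSO.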

Assay [18] has as its target human Retinoic Acid Receptor gamma (RARg), RARG (gene 5916) (UniProt P13631). The assay can be described thus: ATG_RARg_TRANS: Attagene TRANS-FACTORIAL HepG2 Assay for human Retinoic Acid Receptor gamma (RARg) (AID 2283009; active means hit-call score of the fitted dose curve at least 0.9, where 1 is the maximum). Put shortly: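 Readout: reporter transcript levels via RT-PCR, 6-FAM primer-extension labelling, HpaI digestion and capillary electrophoresis. Cells: HepG2 carrying transfected RARg-GAL4 chimera plus UAS reporter set. Dosing 24 h; DMSO negative control.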

For assay [19], the target named is human Retinoic Acid Receptor beta (RARb), RARB (gene 5915) (UniProt P10826). The assay can be described thus: ATG_RARb_TRANS: Attagene TRANS-FACTORIAL HepG2 Assay for human Retinoic Acid Receptor beta (AID 2283004; active means hit-call score of the fitted dose curve at least 0.9, where 1 is the maximum). Put shortly: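 Induction of reporter mRNA from a chimeric RARb-Gal4 construct was measured by RT-PCR, FAM labelling, HpaI digestion and capillary electrophoresis. Measurements followed 24 h compound treatment of transiently transfected human HepG2 liver cells, with DMSO as baseline.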
Sequence of human Retinoic Acid Receptor beta (RARb), RARB (gene 5915) (P10826 whole entry, looked up, the tested form may be a part): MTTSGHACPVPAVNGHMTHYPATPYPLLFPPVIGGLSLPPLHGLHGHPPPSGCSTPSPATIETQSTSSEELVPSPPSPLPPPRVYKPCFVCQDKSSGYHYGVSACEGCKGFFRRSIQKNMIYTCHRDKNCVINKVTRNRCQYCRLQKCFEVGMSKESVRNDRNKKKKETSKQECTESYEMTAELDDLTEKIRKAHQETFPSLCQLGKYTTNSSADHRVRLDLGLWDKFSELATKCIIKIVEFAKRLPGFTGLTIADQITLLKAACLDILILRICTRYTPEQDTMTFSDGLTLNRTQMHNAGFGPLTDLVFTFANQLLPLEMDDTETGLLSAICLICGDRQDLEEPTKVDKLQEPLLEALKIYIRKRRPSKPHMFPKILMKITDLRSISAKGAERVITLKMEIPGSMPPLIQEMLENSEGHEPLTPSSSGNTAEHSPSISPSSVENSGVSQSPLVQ

Sequence of Nuclear receptor subfamily 1 group I member 2 (Homo sapiens) (O75469 whole entry, looked up, the tested form may be a part): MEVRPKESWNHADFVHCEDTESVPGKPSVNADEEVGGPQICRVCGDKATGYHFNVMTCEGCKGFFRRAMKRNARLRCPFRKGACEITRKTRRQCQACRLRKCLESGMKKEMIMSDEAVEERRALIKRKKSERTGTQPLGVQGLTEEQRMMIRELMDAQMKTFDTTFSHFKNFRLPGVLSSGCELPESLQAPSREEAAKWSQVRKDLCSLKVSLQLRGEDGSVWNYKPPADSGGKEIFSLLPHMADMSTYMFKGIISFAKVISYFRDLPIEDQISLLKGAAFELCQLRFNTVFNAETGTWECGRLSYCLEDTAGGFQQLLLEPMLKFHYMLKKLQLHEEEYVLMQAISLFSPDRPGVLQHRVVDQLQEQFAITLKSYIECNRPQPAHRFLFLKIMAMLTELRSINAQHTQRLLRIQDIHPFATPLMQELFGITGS
Sequence of Peroxisome proliferator-activated receptor gamma (Homo sapiens) (P37231 whole entry, looked up, the tested form may be a part): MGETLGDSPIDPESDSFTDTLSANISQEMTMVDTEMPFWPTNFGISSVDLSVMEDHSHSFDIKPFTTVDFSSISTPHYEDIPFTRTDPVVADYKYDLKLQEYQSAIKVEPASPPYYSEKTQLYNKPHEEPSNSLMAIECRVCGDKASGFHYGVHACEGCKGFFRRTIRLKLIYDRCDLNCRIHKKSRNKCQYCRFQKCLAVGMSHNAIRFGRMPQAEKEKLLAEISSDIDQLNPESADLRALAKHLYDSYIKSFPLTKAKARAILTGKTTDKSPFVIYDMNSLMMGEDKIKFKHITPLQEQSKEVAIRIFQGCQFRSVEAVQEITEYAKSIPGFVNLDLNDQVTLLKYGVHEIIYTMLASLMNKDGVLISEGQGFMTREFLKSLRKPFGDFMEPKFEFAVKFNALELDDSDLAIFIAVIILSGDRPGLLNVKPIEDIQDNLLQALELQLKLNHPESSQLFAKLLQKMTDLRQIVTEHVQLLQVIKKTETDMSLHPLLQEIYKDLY
Sequence of Nuclear respiratory factor 1 (Homo sapiens) (Q16656 whole entry, looked up): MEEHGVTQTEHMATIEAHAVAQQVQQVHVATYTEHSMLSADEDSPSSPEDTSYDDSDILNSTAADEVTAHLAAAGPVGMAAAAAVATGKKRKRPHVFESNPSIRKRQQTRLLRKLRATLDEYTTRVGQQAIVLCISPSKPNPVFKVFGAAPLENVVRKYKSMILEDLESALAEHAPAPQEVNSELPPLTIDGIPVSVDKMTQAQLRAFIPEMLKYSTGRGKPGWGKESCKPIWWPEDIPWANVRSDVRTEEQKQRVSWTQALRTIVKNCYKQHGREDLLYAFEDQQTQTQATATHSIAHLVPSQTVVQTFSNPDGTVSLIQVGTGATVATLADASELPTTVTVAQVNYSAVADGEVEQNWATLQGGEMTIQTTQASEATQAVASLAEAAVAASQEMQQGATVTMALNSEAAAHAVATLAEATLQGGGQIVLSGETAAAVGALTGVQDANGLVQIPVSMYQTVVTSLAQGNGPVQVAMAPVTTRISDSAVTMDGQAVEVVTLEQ
Sequence of human Retinoic Acid Receptor gamma (RARg), RARG (gene 5916) (P13631 whole entry, looked up, the tested form may be a part): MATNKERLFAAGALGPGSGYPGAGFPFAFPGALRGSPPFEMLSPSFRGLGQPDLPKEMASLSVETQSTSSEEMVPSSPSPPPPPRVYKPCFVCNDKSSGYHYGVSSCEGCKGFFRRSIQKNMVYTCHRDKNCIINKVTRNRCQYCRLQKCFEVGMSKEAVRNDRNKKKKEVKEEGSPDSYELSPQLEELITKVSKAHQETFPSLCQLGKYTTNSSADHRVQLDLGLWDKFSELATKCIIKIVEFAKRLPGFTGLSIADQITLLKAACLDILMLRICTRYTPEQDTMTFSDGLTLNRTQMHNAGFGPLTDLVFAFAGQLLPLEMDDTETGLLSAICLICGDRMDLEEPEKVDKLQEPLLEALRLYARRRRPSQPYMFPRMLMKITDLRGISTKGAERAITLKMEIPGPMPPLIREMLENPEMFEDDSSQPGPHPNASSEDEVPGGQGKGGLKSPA
Sequence of Myc proto-oncogene protein (Homo sapiens) (P01106 whole entry, looked up): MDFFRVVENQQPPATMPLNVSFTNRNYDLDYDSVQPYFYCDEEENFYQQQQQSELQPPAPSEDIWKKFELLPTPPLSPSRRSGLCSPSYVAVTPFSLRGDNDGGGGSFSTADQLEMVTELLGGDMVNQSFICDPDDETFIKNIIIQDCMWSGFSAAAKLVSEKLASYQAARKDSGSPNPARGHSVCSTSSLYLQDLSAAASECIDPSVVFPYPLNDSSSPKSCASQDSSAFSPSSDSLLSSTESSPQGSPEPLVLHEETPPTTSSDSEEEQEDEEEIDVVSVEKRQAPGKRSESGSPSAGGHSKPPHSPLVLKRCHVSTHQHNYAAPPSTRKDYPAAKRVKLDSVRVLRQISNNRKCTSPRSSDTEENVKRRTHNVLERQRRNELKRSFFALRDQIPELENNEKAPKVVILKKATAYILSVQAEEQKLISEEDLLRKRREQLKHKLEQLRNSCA

By AC50 is commonly meant the concentration giving half of the maximal activity seen. With `CCOC(C=C(C)CCC=C(C)C)OCC`, the result in assay [1], in [2], in assay [3], in [4], in assay [6] and in assay [7] was inactive. Moreover, the molecule was classed as inactive in [12] and in [13]. Also, the AC50 in [5] is 46.5 µM (active); in assay [8], 30.9 µM (active); in assay [9], 31.3 µM (active); in [10], 34 µM (active); in [11] it was 29.3 µM (active); in assay [14], 34.5 µM (active). For the same molecule, the results for the half-maximal activity concentration (AC50) in assay [15], in assay [16] and in [17] were 28.1 µM (active), 15.3 µM (active) and 26.5 µM (active), respectively.
For `O=C(O)C(F)(F)C(F)(F)C(F)(F)C(=O)O`, the outcome in assay [1], in assay [2], in [3], in assay [4], in assay [5] and in [6] was inactive. Also, the call in assay [7], in assay [8], in assay [9], in assay [10], in [11] and in [12] was inactive. Further, the outcome in [14], in assay [15] and in assay [18] was inactive. Besides, in [16], the AC50 is 84.1 µM (active).
As to `FC(F)(F)C(F)(F)C(F)(F)C(F)(F)C(F)(F)C(F)(F)CC[Si](Cl)(Cl)Cl`, the result in [1], in assay [2], in [3], in assay [4], in assay [5] and in assay [6] was inactive. In addition, the outcome in assay [7], in [8], in assay [9], in [10], in assay [11] and in assay [12] was inactive. Moreover, the outcome in assay [14], in [19], in assay [15], in assay [16], in assay [17] and in assay [18] was inactive.
With `CCN=C1C=CC(=C(c2ccc(N(CC)CC)cc2)c2ccc(N(CC)CC)cc2)c2ccccc21`, the AC50 was 1.04 µM (active) in [1]; 0.0811 µM (active) in assay [5]; 0.566 µM (active) in [6]; 0.917 µM (active) in assay [7]; 1.96 µM (active) and 1.79 µM (active) in assay [8]; 3.95 µM (active) and 1.39 µM (active) in assay [9]. Also, the AC50 is 2.64 µM (active) and 2.81 µM (active) in [10]; 1.74 µM (active) in [11]; 3.69 µM (active) and 3.76 µM (active) in [14]; 888 nM (active) and 871 nM (active) in assay [15]. Moreover, the outcome in assay [2], in [3], in assay [4], in assay [16] and in [17] was inactive.
For `CCN(CC)c1ccc2c(c1)Oc1cc(N(CC)CC)ccc1C21OC(=O)c2ccccc21`, the result in assay [1], in assay [2], in [3], in [4], in assay [6] and in assay [7] was inactive. Further, the outcome in [10], in assay [11], in assay [13] and in assay [14] was inactive. Besides, the concentration at half-maximal activity (AC50) is 34.8 µM (active) in assay [5]; 2.97 µM (active) in [8]; 11.2 µM (active) in assay [9]; 5.03 µM (active) in [15]; 17.6 µM (active) in assay [16]; 0.348 µM (active) in assay [17].
For the molecule `O=C(c1ccccc1)c1ccc(O)cc1O`, the molecule was classed as inactive in [1], in assay [2], in assay [3], in [4], in assay [6] and in [7]. In addition, the outcome in [8], in assay [9], in assay [10], in assay [11], in [12] and in assay [14] was inactive. Further, the molecule was called inactive in assay [19], in assay [15], in [17] and in [18]. Also, the concentration at half-maximal activity (AC50) in assay [5] is 66.8 µM (active); in assay [16] it was 42.5 µM (active).
For `O=C(O)C(F)(F)C(F)(F)C(F)(F)OC(F)(F)F`, the result in assay [1], in assay [2], in assay [3], in [4], in [5] and in assay [6] was inactive. Further, the outcome in assay [7], in [8], in assay [9], in assay [10], in assay [11] and in assay [14] was inactive. The molecule was called inactive in assay [19], in assay [15], in assay [16] and in [17]. Besides, in assay [12], the half-maximal activity concentration (AC50) was 61.4 µM (active).
